Experimental data: ChEMBL document CHEMBL3988442, “University of Dundee, Small-Polar-MMV Screening Library” (2021)
Hit rate of the full screen: of about 48,000 compounds, about 13,000 (27%) showed an effect of 50% or more. The list shows a part of the results.

Tested on: Wolbachia pipientis
Experiment: Anti-Wolbachia Cell-Based Screen
Format: functional
Design: scale not given: in the data most compounds retested in dose-response had high values
Conditions: 5 µM

Compared with `COCC1CN(Cc2ccncc2)Cc2nn(CC3CC3)cc21.O=C(O)C(F)(F)F.O=C(O)C(F)(F)F` (stereo not given), `CSc1ccccc1CN1C[C@H]2C(=O)N(CC3CC3)C[C@@]2(C(=O)O)C1` is higher in “Percent Effect” value: -9.02% for the first, 6.148% for the second.

Compared with `COCc1noc(C2(c3ccc(F)cc3)CC2)n1`, `CCc1ccc(CN(C)Cc2nc(COc3ccccc3)no2)nc1` is higher in “Percent Effect” value: 1.348% for the first, 78.29% for the second.

Compared with `c1csc(CN2C[C@H]3CCC[C@@]3(COCC3CCOCC3)C2)n1`, `O=C(CC1CCCCC1)NC1CCCc2nc(N3CCOCC3)ncc21` (stereo not given) is higher in “Percent Effect” value: 5.846% for the first, 100.9% for the second.

Going from `COCCN1C[C@H]2CC[C@@H]1CN(C(=O)c1ccc(Cl)cc1)C2` to `COCCN1CC(O)CN(C(=O)c2ccc(SC)cc2)CC1=O` (stereo not given), the “Percent Effect” value rises from 3.109% to 110.7%.

Compared with `COCCN1CC(C(=O)NCc2ccc(C)s2)CC1=O` (stereo not given), `CCN1CC(C(=O)NCc2cccc(SC)c2)CC1=O` (stereo not given) is lower in “Percent Effect” value: -3.089% for the first, -13.72% for the second.

Compared with `CSc1ccc(C(=O)N2C[C@H]3CC[C@@H]2CN(Cc2ccccc2)C3)cc1`, `CSc1ccc(C(=O)N2C[C@H]3CC[C@@H]2CN(Cc2cccnc2)C3)cc1` is higher in “Percent Effect” value: 17.05% for the first, 37.83% for the second.

First: CSc1ccc(C(=O)N2CCCC(Nc3ccc(F)cc3)C2)cc1 (stereo not given)
Second: CSc1ccc(C(=O)N2CC(=O)N(Cc3ccccc3)CC(O)C2)cc1 (stereo not given)
The “Percent Effect” value of the first is lower: -32.55% for the first, 97.14% for the second.

Going from `CSc1ccc(C(=O)N2CC(=O)N(CC3CC3)CC(O)C2)cc1` (stereo not given) to `COc1ccc(C(=O)N2CC(=O)N(CC3CC3)CC(O)C2)cc1` (stereo not given), the “Percent Effect” value falls from 119.8% to 115.7%.

Going from `COc1ccc2cc(C(=O)N3CC[C@H](CO)[C@H](O)C3)n(C)c2c1` to `CCOC(=O)N1CC(=O)N(Cc2ccc(OC)cc2)CC(O)C1` (stereo not given), the “Percent Effect” value rises from -6.471% to 85.47%.

Going from `COc1ccc(C(=O)N2CCN3C(=O)CNC(=O)[C@@H]3C2)cc1` to `COc1ccc(CN2CC(O)CN(C(=O)c3ccccc3)CC2=O)cc1` (stereo not given), the “Percent Effect” value rises from -1.212% to 119%.

Going from `CN(C)Cc1ccc(C2CCCCN2C(=O)c2cccc(CO)n2)cc1` (stereo not given) to `O=C(c1cccnc1N1CCOC(c2ccc(Cl)cc2)C1)N1CCCC1` (stereo not given), the “Percent Effect” value rises from 7.792% to 19.68%.

First: CCCc1c(C(=O)N2CCN(c3nccc(OC)n3)CC2)cnn1C
Second: CN1CCCN(c2nccc(-c3c[nH]nc3C3CCCCC3)n2)CC1
The “Percent Effect” value of the first is lower: 3.097% for the first, 25.46% for the second.

Compared with `Cc1cc2nc(CO[C@H]3CN(C)C[C@H]3F)[nH]c2cc1C`, `CCOc1nnc(CN2CCC(c3nc4ccccc4[nH]3)CC2)s1` is higher in “Percent Effect” value: -14.61% for the first, -10.51% for the second.

Going from `COC1CCC(N(C)c2ccnc(N(C)C)n2)CC1` (stereo not given) to `CN(C)c1ncc2c(n1)CCCC2NC(=O)C1CC1` (stereo not given), the “Percent Effect” value rises from 2.902% to 13.73%.

First: CCN1CC(C(=O)N2CC(Oc3ccccc3F)C2)CC1=O (stereo not given)
Second: CCN1CC(O)CN(C(=O)c2ccc(SC)cc2)CC1=O (stereo not given)
The “Percent Effect” value of the first is lower: -11.41% for the first, 105.2% for the second.

Going from `CSc1ccc(C(=O)N2CC(=O)N(CC(C)(C)C)CC(O)C2)cc1` (stereo not given) to `COc1ccc(CN2CC(O)CN(C(=O)OCC(C)(C)C)CC2=O)cc1` (stereo not given), the “Percent Effect” value rises from 76.9% to 112.6%.

Going from `c1cc(-c2c[nH]nc2C2CCCCC2)nc(N2CCCCCC2)n1` to `NC(=O)C1CCN(c2nccc(-c3c[nH]nc3C3CCCCC3)n2)CC1`, the “Percent Effect” value rises from 78.4% to 81.82%.

Going from `c1cc(-c2cn3nccc3nc2C2CCCCC2)nc(N2CCCC2)n1` to `c1cc(-c2noc(C3CCC3)n2)cc(N2CCCCC2)n1`, the “Percent Effect” value falls from 96.94% to -13.71%.

Going from `Cc1ccnc(N2CCC(OCCN3CCCCC3)C2)n1` (stereo not given) to `Cc1ccnc(N2CCC(C(N)=O)CC2)n1`, the “Percent Effect” value rises from 14.04% to 120.1%.

Going from `NC(=O)N1CCCCCC1C1CCN(c2nccc(C(F)(F)F)n2)CC1` (stereo not given) to `O=C(NC1CCCc2nc(N3CCCCC3)ncc21)C1CCCC1` (stereo not given), the “Percent Effect” value rises from -6.613% to 90.75%.

Compared with `NC(=O)C1CCN(c2cncc(-n3cccn3)n2)CC1`, `N#Cc1cc(NC(=O)c2ccsc2)ccc1N1CCC(O)CC1` is lower in “Percent Effect” value: 4.657% for the first, -1.175% for the second.

First: Cc1ccnc(N2CCN(C3CCS(=O)(=O)C3)CC2)n1 (stereo not given)
Second: CC1(C)CC(N2Cc3nc(N4CCOCC4)ncc3C2=O)CC(C)(C)N1
The “Percent Effect” value of the first is lower: 0.9659% for the first, 10.47% for the second.

First: CC(=O)NCC(=O)N1Cc2cc(C#N)ccc2C1c1cnco1 (stereo not given)
Second: CC(=O)N1CCc2ccccc2C1CC(=O)NCc1nnc(C)o1 (stereo not given)
The “Percent Effect” value of the first is higher: -4.617% for the first, -6.807% for the second.

First: CCNC(=O)CCC(=O)Nc1nc(C)c(Cc2ccc(F)cc2)s1
Second: Cn1c(NC(=O)CNC(=O)C2CCCC2)nc2cc(Cl)ccc21
The “Percent Effect” value of the first is lower: -19.82% for the first, 10.58% for the second.

Going from `O=c1cc(CN2CCC(CCc3ccc(O)cc3)CC2)[nH]c(=O)[nH]1` to `CCC(=O)N1CC[C@H]2C(=O)N(Cc3ccc(OC)cc3)CCO[C@H]2C1`, the “Percent Effect” value rises from -18.62% to 5.242%.

Going from `COCCC1(CNC(=O)NCC2CCCS2)CCCC1` (stereo not given) to `CC(C)(C)c1cnc(CN2CCC(NC(=O)CC3CCCC3)CC2)o1`, the “Percent Effect” value rises from -6.803% to 1.419%.

First: CN(Cc1nc(COc2ccccc2)no1)CC1Cc2ccccc2O1 (stereo not given)
Second: Cn1ccnc1-c1ccc(NC[C@H]2CCc3ccccc3O2)nn1
The “Percent Effect” value of the first is lower: -1.217% for the first, 2.045% for the second.

Going from `CCc1ccc(CN(C)Cc2nc(-c3cnccn3)no2)nc1` to `CCc1cc(NCCc2cnccn2)n2nc(C)c(C)c2n1`, the “Percent Effect” value falls from 12.77% to -4.525%.

Going from `Cc1csc(CN(C)C(=O)C2CCC(=O)N(CCN(C)C)C2)n1` (stereo not given) to `COc1ccc(CN2CCO[C@H]3CN(C(C)=O)CC[C@H]3C2=O)cc1`, the “Percent Effect” value falls from 2.129% to -1.641%.

Going from `COc1ccc(CN2C[C@@H]3CN(C(=O)c4ccsc4)C[C@@H]3C2=O)cc1` to `COc1ccc(CN2C[C@@H]3OCC(=O)N(CC(N)=O)[C@@H]3C2)cc1`, the “Percent Effect” value falls from -7.26% to -8.877%.

First: CSCCCNc1ncnc2cccc(F)c12
Second: Cc1ccnc(NCCSc2nccn2C)n1
The “Percent Effect” value of the first is lower: -37.93% for the first, -1.785% for the second.

First: COCCS(=O)(=O)N(Cc1cscn1)c1ccccc1
Second: CCC(O)CN(CC(=O)Nc1cc(C)no1)c1ccccc1 (stereo not given)
The “Percent Effect” value of the first is lower: -16.91% for the first, 5.147% for the second.

Compared with `O=C(CCN1C(=O)CCC1=O)Nc1ccc(Cl)cc1`, `O=C(CCC1CCCN(S(=O)(=O)C2CC2)C1)Nc1ccc(Cl)cc1` (stereo not given) is lower in “Percent Effect” value: 9.29% for the first, 0.5143% for the second.

First: O=C(Nc1cnn(CC(=O)N2CCCCO2)c1)c1ccsc1
Second: CN1CCC/C1=N\S(=O)(=O)c1ccc(NC(=O)c2ccsc2)cc1
The “Percent Effect” value of the first is lower: 8.582% for the first, 106.5% for the second.

First: CN1CCC/C1=N\S(=O)(=O)c1ccc(NC(=O)c2ccc(Cl)cc2)cc1
Second: CN1CCC/C1=N\S(=O)(=O)c1ccc(NC(=O)c2ccc(Cl)s2)cc1
The “Percent Effect” value of the first is higher: 101.2% for the first, 40.68% for the second.

Compared with `O=C(Nc1ccccc1C(=O)NCCCN1CCOCC1)c1ccco1`, `CN1CCC/C1=N\S(=O)(=O)c1ccc(NC(=O)c2ccco2)cc1` is higher in “Percent Effect” value: 10.69% for the first, 116.6% for the second.

First: Cc1ccc(C(=O)Nc2ccc(N3CCC(O)CC3)c(C#N)c2)s1
Second: Cc1ccc(C(=O)Nc2ccc(S(=O)(=O)/N=C3\CCCN3C)cc2)s1
The “Percent Effect” value of the first is lower: -23.53% for the first, 80.8% for the second.

Going from `Cc1nccnc1N1C[C@H](NC(=O)CNS(C)(=O)=O)[C@@H](C2CC2)C1` to `Cc1nc(C)n(CC2CN(S(C)(=O)=O)Cc3nccn3C2)n1` (stereo not given), the “Percent Effect” value rises from -53.3% to 2.83%.

Going from `COc1cccc(C(=O)N2CCN(C(=O)CCn3ccnc3)CC2)c1` to `COc1cccc2c1OCC(C(=O)N1CCN(S(=O)(=O)N(C)C)CC1)C2` (stereo not given), the “Percent Effect” value falls from -2.961% to -34.53%.

Compared with `Cc1cc(C(=O)NS(=O)(=O)Cc2ccon2)c(C)o1`, `Cn1cc(NC(=O)Cc2cccs2)c(=O)n(C)c1=O` is lower in “Percent Effect” value: 30.96% for the first, -7.177% for the second.

Compared with `CN1CCC/C1=N\S(=O)(=O)c1ccc(NC(=O)Cc2cccs2)cc1`, `CN1C(=O)CO[C@H](c2ccc(NC(=O)Cc3cccs3)cc2)[C@H]1CO` is lower in “Percent Effect” value: 91.75% for the first, -17.64% for the second.

Compared with `Cc1cc(NCc2nnc3n2CCC3)n2nc(C)c(C)c2n1`, `Cc1cc(NCCSc2nccn2C)n2nc(C)c(C)c2n1` is higher in “Percent Effect” value: 8.542% for the first, 108.3% for the second.

Going from `Cc1cc(NCCSc2nccn2C)n2ncnc2n1` to `Cc1cc(NCCn2cccn2)n2ncnc2n1`, the “Percent Effect” value falls from 81.57% to -4.993%.

First: Cc1cc(NCCCNc2cccnc2)n2nc(C)c(C)c2n1
Second: CCc1cc(NCCc2cccnc2)n2nc(C)c(C)c2n1
The “Percent Effect” value of the first is higher: 88.33% for the first, 15.8% for the second.

First: CCSCCNc1cc(C)nc2c(C)c(C)nn12
Second: CCc1cc(NCCNC(=O)c2cccnc2)n2nc(C)c(C)c2n1
The “Percent Effect” value of the first is higher: 76.05% for the first, 18.31% for the second.

Going from `CNc1ccnc(NCCSc2nccn2C)n1` to `CCCc1cc(NCCn2cccn2)n2ncnc2n1`, the “Percent Effect” value falls from 3.348% to -13%.

First: CCOC(=O)c1nnc2ccccc2c1N1CCN(CC)CC1
Second: CCS(=O)(=O)c1ccc(N2CCC(NC(=O)CC3CCCC3)CC2)cc1
The “Percent Effect” value of the first is higher: -7.556% for the first, -9.103% for the second.

Compared with `O=C(NC1CCCc2nc(N3CCOCC3)ncc21)C1CCCC1` (stereo not given), `O=C(NC1CCCc2nc(N3CCOCC3)ncc21)C1CCCCC1` (stereo not given) is lower in “Percent Effect” value: 122.7% for the first, 91.3% for the second.

Going from `Cc1nnc(CN2CCC3(CCC(=O)N(C4CC4)C3)CC2)o1` to `CCS(=O)(=O)N1Cc2nccn2CC(CN2CCCC2)C1` (stereo not given), the “Percent Effect” value falls from 3.003% to -0.1339%.

Going from `CCS(=O)(=O)N1Cc2nccn2CC(Cn2cccn2)C1` (stereo not given) to `CCCS(=O)(=O)N1Cc2nccn2CC(Cn2cccn2)C1` (stereo not given), the “Percent Effect” value falls from 103.5% to -3.213%.

Compared with `O=S(=O)(C1CC1)N1Cc2nccn2CC(Cn2cncn2)C1` (stereo not given), `CCS(=O)(=O)N1Cc2nccn2CC(Cn2cncn2)C1` (stereo not given) is lower in “Percent Effect” value: 116.3% for the first, 101.6% for the second.

First: CCCS(=O)(=O)N1Cc2nccn2CC(CN2CCCC2)C1.O=C(O)C(F)(F)F (stereo not given)
Second: CCCS(=O)(=O)N1Cc2nccn2CC(Cn2cncn2)C1 (stereo not given)
The “Percent Effect” value of the first is lower: -1.434% for the first, 104.9% for the second.

`CCS(=O)(=O)N1Cc2nccn2CC(Cn2nc(C)nc2C)C1` (stereo not given) was tested, and the “Percent Effect” value was 6.553%.
